High-throughput results deposited in PubChem BioAssay by National Center for Advancing Translational Sciences (NCATS).
Pf growth 48h = Primary qHTS for delayed death inhibitors of the malarial parasite plastid, 48 hour incubation. Potency, µM (top dose mostly 28.7 µM), for inactives: at the highest dose activity change, negative = inhibition, hits mostly inhibitors. AID 504832, 2011. P. falciparum luciferase growth in erythrocytes, 48 h. 5.9% of 310,000 active; active means well fitted inhibition curve with a large enough effect; inconclusive means small, poorly fitted or top-dose-only effect, or another doubt; inactive means no such curve, though single readings can be large or run the other way; further: potency means the concentration at half of the fitted maximal effect; on the % scale 0 is the no-effect control and ±100 the full control effect
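Erythrocytes infected with P. falciparum carrying an integrated firefly luciferase reporter (2% hematocrit, 0.1% parasitemia final) were exposed to compounds in RPMI 1640 with 0.5% Albumax at 37 C, 5% CO2. Growth inhibition was scored as reduced luminescence.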
Shiga toxin inh = A qHTS for Small Molecule Inhibitors of Shiga Toxin. Vero cells, Shiga toxin protein synthesis inhibition reporter. 9.2% of 290,000 active. inhibition, % at 38.7 µM. AID 2315, 2010; in the data active means inhibition mostly above about 28%, no sharp cut-off; inactive means mostly below about 43%; further: 0% is about no effect
Pf growth 96h = Primary qHTS for delayed death inhibitors of the malarial parasite plastid, 96 hour incubation; P. falciparum luciferase reporter growth, 96 h; Potency, µM (titrated, usually from 28.7 µM), for inactives: at the top dose activity change, negative = inhibition, usual class: inhibitors; 6.9% of 320,000 active; active means well fitted inhibition curve with a large enough effect; inconclusive means small, poorly fitted or top-dose-only effect, or another doubt; inactive means no such curve, though single readings can be large or run the other way; further: potency means the concentration at half of the fitted maximal effect; on the % scale 0 is the no-effect control and ±100 the full control effect
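Cell-based qHTS: luciferase-tagged P. falciparum in erythrocytes (2% hematocrit, 0.05% parasitemia final) incubated with compounds for 96 hours, 37 C, 5% CO2; luciferase detection reagent then added and luminescence measured.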
SARS PLpro yeast = qHTS of Yeast-based Assay for SARS-CoV PLP. S. cerevisiae expressing SARS-CoV PLpro, growth rescue. Potency, µM (doses to about 32.9 µM), without a hit: at the highest dose activity, positive = growth rescue, usual class: activators. 0.19% of 330,000 active. AID 485353, 2010; further: potency means the concentration at half of the fitted maximal effect; 0% is about no effect; nearly all actives have a fitted effect of over 55% in size
NS1 inh = qHTS Assay for Inhibitors of Influenza NS1 Protein Function; Potency, µM (titrated, usually from 46.1 µM), for the others: at the highest dose activity, positive = more growth; AID 2326, 2010; 0.4% of 270,000 active; further: potency means the concentration at half of the fitted maximal effect; actives are rising curves; nearly all actives have a fitted effect of over 50% in size
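A cell-based growth assay was used: compounds that relieve NS1-induced slow growth of budding yeast raise OD600. Assay medium was yeast nitrogen base with ammonium sulphate and -URA supplement, pH 6.0, with 2% galactose.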
Cycloheximide cs = Cycloheximide Counterscreen for Small Molecule Inhibitors of Shiga Toxin; cell reporter, cycloheximide protein synthesis inhibition counterscreen; max response, %; 12% of 300,000 active; in the data active means max response mostly above about 13%, no sharp cut-off; inactive means mostly below about 14%; further: read at 38.3 µM for the half of the compounds with a filed dose; 0% is about no effect
Starred values were filed as active, the others as inactive; ? = inconclusive; nt = no result given. Sampled rows, rich in hits. Any-hit rate of the full collection: about 21%. Unless noted, the call rests on the fitted dose curve.

SMILES | Pf growth 48h | Shiga toxin inh | Pf growth 96h | SARS PLpro yeast | NS1 inh | Cycloheximide cs
COc1ccc(CNC(=S)Nc2cccc(F)c2)cc1 | -25% | 28* | 0% | 21% | ? | 12*
COc1ccccc1OCC(=O)Nc1ncc(C)s1 | 138% | nt | 184% | 7% | nt | nt
O=C(O)c1ccc(NC(=O)c2cccc(S(=O)(=O)Nc3ccc(C(=O)O)cc3)c2)cc1 | 3% | -2 | 216% | 6% | 4% | 0
COc1ccc(S(=O)(=O)N2CCN(C(=O)NCc3ccc(OC)c(OC)c3)CC2)cc1 | -3% | 41 | ? | 3% | -1% | 4
COc1ccc(C(=O)NCCS(=O)(=O)N2CCc3ccccc3C2)cc1 | 28% | nt | 18% | 0% | nt | nt
COc1ccc(/C=C/C(=O)Nc2cccc(S(=O)(=O)N3CCCC3)c2)cc1OC | 13µM* | 7 | ? | -1% | nt | 6
CNC[C@H](O)c1ccc(O)c(O)c1 | -4% | -7 | -15% | -1% | -6% | 5
Nc1ccc2nn(-c3ccc(F)cc3)nc2c1 | 112% | 95* | ? | 1% | ? | 58*
O=C(CSc1nnc(-c2ccncc2)n1-c1ccccc1)Nc1ccc(C(=O)O)cc1 | 13% | 3 | -26% | -2% | nt | 12
O=C(Cc1ccccc1)N/N=C/c1cccc([N+](=O)[O-])c1 | 5% | 12 | -24% | -4% | nt | 9.6*
COc1ccc(N2CCN(C(=O)CCNC(=O)Cn3ccc4ccccc4c3=O)CC2)cc1 | 1% | 26 | -22% | -3% | nt | -10
Cc1ccn2cc(CC(=O)O)nc2c1 | 0% | -1 | 5% | 0% | 7% | -3
CC(NC(=O)COc1ccccc1F)C1CC2CCC1C2 (stereo not drawn) | -1% | -2 | 31% | -9% | nt | 13
Cc1cc(Cl)ccc1OC(C)C(=O)OCC(=O)Nc1ccc2[nH]c(=O)[nH]c2c1 (stereo not drawn) | 3% | nt | -3% | -5% | nt | nt
CCCC(=O)NC(=S)Nc1ccc(C(C)=O)cc1 | 81% | 57* | 1% | -12% | -13% | 55*
CCOc1ccc(NC(=O)CNC(=O)c2nn(-c3ccc(OC)cc3)c(=O)c3ccccc23)cc1 | 9.3µM* | 3 | -10% | 2% | 26% | -2
COc1ccc(C(CCN2CCCC2)c2c(OC)cc(OC)c3c(-c4ccccc4)cc(=O)oc23)cc1 (stereo not drawn) | 12µM* | -15 | 12µM* | 12% | -1% | -1
COc1ccc(C(=O)NC(=O)Nc2cc(C)ccn2)cc1 | 235% | 77* | nt | -3% | -22% | 34*
COc1ccc(C2c3ccc4ccccc4c3Oc3ncn(CCN(C)C)c(=N)c32)cc1 (stereo not drawn) | 2.3µM* | -16 | ? | -2% | -10% | -10
Cc1ccc(C(=O)NCCNC(=O)c2cccnc2)cc1 | 32% | 1 | -23% | 0% | 9% | -5
Cc1ccc(-n2c(SCC(=O)Nc3ccc4c5c(cccc35)CC4)nc(O)cc2=O)cc1 | 2.9µM* | -12 | 2.6µM* | ? | ? | -3
CCN(Cc1cnn(C)c1)C(=O)c1cc(COc2ccc(F)cc2F)on1 | 3% | 41 | 14% | -1% | -9% | 15*
O=C(O)c1ccc(NCc2nc3ccccc3n2CCOc2ccccc2Cl)cc1 | ? | -4 | -5% | 1% | nt | -2
O=C(Nc1ccccc1N1CCCC1)C1CC(=O)N(Cc2ccccc2)C1 (stereo not drawn) | 2% | nt | 14% | -2% | nt | nt
CN1C[C@@H]2C[C@@H](C3=Cc4cc(Cl)ccc4OC3)N3CCC[C@@]23C1=O | -25% | -10 | 5% | 0% | 0% | -2
SMILES | Pf growth 48h | Shiga toxin inh | Pf growth 96h | SARS PLpro yeast | NS1 inh | Cycloheximide cs
O=C(Nc1ccc(F)cc1)C1CCCO1 (stereo not drawn) | 12% | -9 | 13% | 1% | 6% | 2
CCCN(CCC)CC(O)Cn1c2ccccc2c2ccccc21 (stereo not drawn) | ? | -8 | ? | 1% | -2% | -4
CC1CCCCN1C(=O)c1c([N+](=O)[O-])cnn1C (stereo not drawn) | 5% | -8 | 7% | -5% | 8% | -4
CC1CCC(NC(=O)c2ccc3snnc3c2)CC1 (stereo not drawn) | 44% | 50* | ? | -6% | -3% | 41*
O=C(COc1ccc2c(-c3ccccc3)cc(=O)oc2c1)NC1CCS(=O)(=O)C1 (stereo not drawn) | -6% | nt | 1% | 6% | nt | nt
COc1ccc(-c2nc(N3CCN(C)CC3)sc2-c2ccc(OC)cc2)cc1 | ? | 7 | ? | 4% | 10% | -3
CN(C)c1ccc(C(=S)N2CCN(c3ccccc3)CC2)cc1 | 53% | 47 | -58% | 8% | -15% | 25*
COc1ccc(-n2ncc(C(=O)NC3CC3)c2C2CCN(C(=O)OC(C)(C)C)CC2)cc1 | ? | 11 | 16% | 2% | 1% | 4
O=c1c2ccccc2nc(SCc2cccc(F)c2)n1-c1cccc(S(=O)(=O)N2CCCC2)c1 | ? | -6 | 6.6µM* | -4% | 22% | 3
COc1cc(-c2nc(-c3ccccc3)c(-c3cccs3)[nH]2)cc(OC)c1OC | ? | -26 | nt | -5% | ? | -1
Cc1ccc(NCCNc2ccc(C)cc2)cc1 | 44% | 20 | nt | 0% | -19% | 3
O=C(Nc1ccc(N2CCCCCC2)cc1)c1cccc(S(=O)(=O)N2CCOCC2)c1 | 13µM* | nt | 10µM* | 5% | nt | nt
CCN1CCN(Cc2ccc(NC(=O)c3cc(NC(=O)c4cncc(-c5cccs5)c4)cc(OC)c3)cc2C(F)(F)F)CC1 | ? | -19 | ? | -1% | 17% | -11
CCOc1ccc(S(=O)(=O)Nc2cccc(C(=O)N(C)CC(=O)Nc3cccc(OC)c3)c2)cc1 | -12% | nt | 9% | 1% | nt | nt
Cn1nnnc1SCC(=O)N1N=C(c2ccc(Cl)cc2)CC1c1ccco1 (stereo not drawn) | nt | nt | nt | 0% | nt | nt
CN(C(=O)c1ccccc1C(=O)OCC(=O)c1ccc(F)cc1)c1ccccc1 | 8.3µM* | nt | ? | 9% | nt | nt
CCOc1cccc(N(C(=O)CNC(=O)c2ccco2)C(C(=O)NCC2CCCO2)c2ccccc2)c1 (stereo not drawn) | -18% | -6 | 1% | 0% | 0% | -5
Cc1ccc(-c2cc(-c3ccc(C)cc3O)[nH]n2)cc1 | -67% | 51* | -30% | -14% | -59% | 41*
O=C(O)[C@@H](Br)[C@H](Br)C(=O)O | nt | nt | nt | nt | -8% | nt
COc1cccc2cc(NC(=O)C3CCCCC3)c(=O)oc12 | 259% | 41 | 16% | -1% | -1% | 16*
